Assay outcomes as filed in PubChem.
FAS TE block – FAS thioesterase domain inhibitors, primary screen, biochemical, fluorescence intensity, uHTS. Fatty acid synthase (Homo sapiens), P49327. inhibition, % at 15 µM. 360,000 tested, 0.67% active. recombinant FAS-TE, OMFH fluorogenic substrate, fluorescence endpoint;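 active = compounds whose normalised, plate-corrected inhibition of enzyme fluorescence in the single-dose primary screen is 50% or more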
Target sequence (P49327 whole entry, looked up, the tested form may be a part): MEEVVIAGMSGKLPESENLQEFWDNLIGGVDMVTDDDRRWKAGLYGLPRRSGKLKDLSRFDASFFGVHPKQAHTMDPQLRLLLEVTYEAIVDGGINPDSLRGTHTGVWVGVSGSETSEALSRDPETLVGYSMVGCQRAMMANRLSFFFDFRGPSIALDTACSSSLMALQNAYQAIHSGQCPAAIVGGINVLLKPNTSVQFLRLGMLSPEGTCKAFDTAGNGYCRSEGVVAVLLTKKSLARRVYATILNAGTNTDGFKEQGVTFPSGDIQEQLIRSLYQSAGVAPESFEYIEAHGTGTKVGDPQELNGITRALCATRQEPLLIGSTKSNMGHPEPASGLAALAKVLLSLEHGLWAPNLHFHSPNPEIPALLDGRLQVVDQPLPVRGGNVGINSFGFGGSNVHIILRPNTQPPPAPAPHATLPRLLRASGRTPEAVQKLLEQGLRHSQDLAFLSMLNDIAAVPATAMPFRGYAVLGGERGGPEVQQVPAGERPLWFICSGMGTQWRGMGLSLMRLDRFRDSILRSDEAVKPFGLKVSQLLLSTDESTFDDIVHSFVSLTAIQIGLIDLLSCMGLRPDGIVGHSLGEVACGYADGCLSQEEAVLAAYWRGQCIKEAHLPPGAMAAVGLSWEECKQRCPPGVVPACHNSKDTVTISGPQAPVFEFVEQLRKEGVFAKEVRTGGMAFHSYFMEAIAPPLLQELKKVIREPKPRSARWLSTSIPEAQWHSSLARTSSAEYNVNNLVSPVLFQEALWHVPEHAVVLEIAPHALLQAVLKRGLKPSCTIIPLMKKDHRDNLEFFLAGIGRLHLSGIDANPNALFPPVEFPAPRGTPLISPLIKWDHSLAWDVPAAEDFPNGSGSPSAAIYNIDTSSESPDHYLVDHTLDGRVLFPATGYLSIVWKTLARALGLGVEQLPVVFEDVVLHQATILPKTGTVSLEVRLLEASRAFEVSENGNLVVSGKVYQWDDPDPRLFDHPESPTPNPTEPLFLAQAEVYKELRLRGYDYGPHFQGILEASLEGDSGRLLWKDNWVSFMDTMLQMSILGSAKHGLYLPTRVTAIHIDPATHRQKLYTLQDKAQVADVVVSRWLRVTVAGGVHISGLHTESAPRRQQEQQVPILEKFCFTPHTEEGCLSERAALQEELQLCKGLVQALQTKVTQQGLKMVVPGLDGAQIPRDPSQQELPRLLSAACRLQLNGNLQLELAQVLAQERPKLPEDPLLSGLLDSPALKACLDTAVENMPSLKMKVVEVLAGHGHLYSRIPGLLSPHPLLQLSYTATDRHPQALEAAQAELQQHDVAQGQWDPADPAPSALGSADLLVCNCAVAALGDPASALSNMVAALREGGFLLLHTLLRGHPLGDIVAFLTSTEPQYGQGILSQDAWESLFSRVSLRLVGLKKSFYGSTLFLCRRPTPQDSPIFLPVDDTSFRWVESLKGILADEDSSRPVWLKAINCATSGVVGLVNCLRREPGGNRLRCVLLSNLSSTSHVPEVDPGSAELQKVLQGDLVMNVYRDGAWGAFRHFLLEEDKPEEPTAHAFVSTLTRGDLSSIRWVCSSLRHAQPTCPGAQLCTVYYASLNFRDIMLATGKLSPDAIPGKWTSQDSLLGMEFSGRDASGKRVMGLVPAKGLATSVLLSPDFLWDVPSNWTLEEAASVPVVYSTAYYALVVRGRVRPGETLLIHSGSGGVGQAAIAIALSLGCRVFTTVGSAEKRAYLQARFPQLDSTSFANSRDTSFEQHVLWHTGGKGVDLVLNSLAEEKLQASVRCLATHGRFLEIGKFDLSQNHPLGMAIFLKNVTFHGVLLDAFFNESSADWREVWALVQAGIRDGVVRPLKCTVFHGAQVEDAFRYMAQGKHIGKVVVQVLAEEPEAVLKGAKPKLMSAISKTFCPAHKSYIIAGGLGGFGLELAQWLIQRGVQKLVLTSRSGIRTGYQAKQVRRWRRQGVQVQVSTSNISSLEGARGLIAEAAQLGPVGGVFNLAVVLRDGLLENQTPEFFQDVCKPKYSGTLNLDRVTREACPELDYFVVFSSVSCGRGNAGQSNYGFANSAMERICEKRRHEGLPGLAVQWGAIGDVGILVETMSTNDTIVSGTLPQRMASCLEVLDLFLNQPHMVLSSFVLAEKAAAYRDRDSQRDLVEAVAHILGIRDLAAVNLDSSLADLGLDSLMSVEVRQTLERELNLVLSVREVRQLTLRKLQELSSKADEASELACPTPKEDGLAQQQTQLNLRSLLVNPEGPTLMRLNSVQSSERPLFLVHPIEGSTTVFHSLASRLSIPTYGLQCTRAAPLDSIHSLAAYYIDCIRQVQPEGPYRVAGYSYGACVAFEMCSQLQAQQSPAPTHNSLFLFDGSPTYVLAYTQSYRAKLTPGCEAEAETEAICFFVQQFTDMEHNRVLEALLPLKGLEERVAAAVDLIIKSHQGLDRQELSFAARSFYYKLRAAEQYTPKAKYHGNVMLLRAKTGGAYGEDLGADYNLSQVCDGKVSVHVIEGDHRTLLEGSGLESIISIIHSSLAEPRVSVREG
p97 ATPase inh – inhibitors of human p97 ATPase, primary screen, biochemical. recombinant p97 ATPase, Kinase-Glo ATP luminescence, 3 h. inhibition, % at 8 µM. 220,000 tested, 0.42% active; in the data active = inhibition above about 15%
DTT redox prof – compounds producing H2O2 with reducing agent – biochemical, NIH compound library profiling, artefact control for MLSCN library redox annotation, primary screen; activation, % at 10 µM; DTT-dependent redox cycling H2O2, phenol red/HRP absorbance; 100% = 100 µM peroxide control, 0% = buffer; 200,000 tested, 0.03% active;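 active = activation of at least 50% relative to the plate's high and low controls in the primary single-dose screen; inactive = activation below 50%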;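 note: compound incubated with DTT at 0.8 mM final as the reducing agent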
UBC9 SUMO inh – inhibitors of in vitro SUMOylation cascade, primary screen, biochemical, HTRF, uHTS; SUMO-conjugating enzyme UBC9 (Homo sapiens), P63279; HTRF SUMOylation assay, SAE1/SAE2 + UBC9; inhibition, % at 35 µM; 290,000 tested, 0.36% active; AID 2006, 2009; in the data active = inhibition above about 50%, passing the limit was not always enough; inconclusive = no clear call, values can overlap the other calls
Furin inhibitor – human furin inhibitors, primary screen, biochemical, fluorescence intensity. P09958. purified furin, fluorogenic substrate cleavage. inhibition, % at 20 µM or 30 µM. 220,000 tested, 0.061% active; in the data active = inhibition above about 25%
PKD1 kinase inh – inhibitors of human PKD1 kinase, biochemical, fluorescence polarization | Serine/threonine-protein kinase D1 (Homo sapiens), Q15139 | PKD1 kinase fluorescence polarization assay | inhibition, % (concentration not given with the values) | 200,000 tested, 0.056% active; in the data active = inhibition above about 50%
Hits are given with their value. Sampled rows, rich in hits. Any-hit rate of the full collection: about 1.2%.

Results for NS(=O)(=O)c1ccc(N/N=C/c2ccc(O)cc2O)c([N+](=O)[O-])c1 ?
FAS TE block: inactive; p97 ATPase inh: inactive; UBC9 SUMO inh: inactive; Furin inhibitor: inactive

How did O=C(Nc1ccc2nc(-c3ccco3)c(-c3ccco3)nc2c1)N1CCCCCC1 do in these assays?
p97 ATPase inh: inactive; DTT redox prof: inactive; UBC9 SUMO inh: 58.3; Furin inhibitor: inactive; PKD1 kinase inh: inactive

How did O=C(/C(N=Nc1cccc([N+](=O)[O-])c1)=C(/O)c1ccc(Br)cc1)C(F)(F)F do in these assays?
FAS TE block: 63.7; p97 ATPase inh: inactive; UBC9 SUMO inh: inactive; Furin inhibitor: inactive

Results for CC(C)(C)C(=O)Cn1nnc(-c2ccc(C(F)(F)F)cc2)n1 ?
FAS TE block: inactive; p97 ATPase inh: inactive; UBC9 SUMO inh: inactive; Furin inhibitor: inactive

How did CN(Cc1ccc(Cl)c(Cl)c1)C(=O)CN1C(=O)NC2(CCCC2)C1=O do in these assays?
FAS TE block: inactive

What do the screens show for `COc1ccccc1C(=O)Nc1nnc(S(=O)(=O)N(C)Cc2ccccc2)s1`?
FAS TE block: inactive

Results for O=c1c2ccccc2nc(/C=C/c2cccnc2)n1Cc1ccccc1 ?
FAS TE block: inactive; p97 ATPase inh: inactive; DTT redox prof: inactive; UBC9 SUMO inh: 82; Furin inhibitor: inactive; PKD1 kinase inh: inactive

How did O=c1[nH]c(C2CCN(S(=O)(=O)c3ccc4c(c3)OCCO4)CC2)nc2c1nnn2Cc1ccccc1 do in these assays?
FAS TE block: inactive; UBC9 SUMO inh: inactive

Results for COC(=O)[C@@]1(Cc2ccc(OC)cc2)[C@H]2c3cc(C(=O)N4CCCC4)n(CCN4CCOCC4)c3C[C@H]2CN1C(=O)c1ccccc1 ?
FAS TE block: inactive

What do the screens show for `Cc1nc(S/C(=C\c2ccc(OCc3ccccc3Cl)cc2)C(=O)O)n[nH]1`?
FAS TE block: inactive; p97 ATPase inh: inactive; DTT redox prof: inactive; UBC9 SUMO inh: inactive; Furin inhibitor: inactive; PKD1 kinase inh: inactive

Results for CSc1n[nH]c(NCc2ccc(C)cc2)n1 ?
FAS TE block: inactive; p97 ATPase inh: inactive; DTT redox prof: inactive; UBC9 SUMO inh: inactive; Furin inhibitor: 27; PKD1 kinase inh: inactive

Results for CCS(=O)(=O)c1ncc(Cl)c(C(=O)Nc2ccc(C)cc2)n1 ?
FAS TE block: inactive; UBC9 SUMO inh: inactive

What do the screens show for `Nc1ccc2oc(-c3cccs3)nc2c1`?
FAS TE block: inactive; p97 ATPase inh: inactive; DTT redox prof: inactive; UBC9 SUMO inh: 56; Furin inhibitor: inactive; PKD1 kinase inh: inactive

What do the screens show for `COc1ccc(C2=NN(C(=O)c3cccc([N+](=O)[O-])c3)C(c3cccc([N+](=O)[O-])c3)C2)cc1` (configuration not stated)?
FAS TE block: 50.1; p97 ATPase inh: inactive; DTT redox prof: inactive; UBC9 SUMO inh: inactive; Furin inhibitor: inactive; PKD1 kinase inh: inactive

How did O=C(/C=C/c1ccccc1)C1C(=O)c2ccccc2C1=O do in these assays?
FAS TE block: inactive; p97 ATPase inh: inactive; DTT redox prof: inactive; UBC9 SUMO inh: 59.4; Furin inhibitor: inactive; PKD1 kinase inh: inactive

Results for CN1CCN(C2=C(Cl)C(=O)c3ccccc3C2=O)CC1 ?
FAS TE block: inactive

Results for O=C(Nc1ccc2nc(-c3cccs3)[nH]c2c1)c1ccco1 ?
FAS TE block: inactive; p97 ATPase inh: inactive; DTT redox prof: inactive; UBC9 SUMO inh: inactive; Furin inhibitor: inactive; PKD1 kinase inh: inactive

What do the screens show for `Cc1cccc(C)c1NC(=O)C1c2ccccc2OCC(=O)N1CCCN1CCOCC1` (configuration not stated)?
FAS TE block: inactive

Results for Cc1oc2c(c(C)cc3oc(=O)c(CC(=O)N[C@@H](C)C(=O)O)c(C)c32)c1C ?
FAS TE block: inactive; UBC9 SUMO inh: 50.6

What do the screens show for `CSc1n[nH]c(NCc2ccc(Cl)cc2)n1`?
FAS TE block: inactive; p97 ATPase inh: inactive; DTT redox prof: inactive; UBC9 SUMO inh: inactive; Furin inhibitor: inactive; PKD1 kinase inh: inactive

What do the screens show for `CC(C(=O)Nc1ccccc1Br)c1ccc([N+](=O)[O-])cc1` (configuration not stated)?
FAS TE block: inactive; p97 ATPase inh: inactive; DTT redox prof: inactive; UBC9 SUMO inh: inactive; Furin inhibitor: inactive; PKD1 kinase inh: inactive

How did CCOC(=O)c1ccc2c(c1)C1C=CCC1C(C(=O)O)N2 (configuration not stated) do in these assays?
p97 ATPase inh: inactive; DTT redox prof: inactive; UBC9 SUMO inh: 59.6; Furin inhibitor: inactive; PKD1 kinase inh: inactive

Results for O=C(Nc1cccn(Cc2c(F)cccc2Cl)c1=O)NC1CCCCC1 ?
FAS TE block: inactive; p97 ATPase inh: inactive; DTT redox prof: inactive; UBC9 SUMO inh: inactive; Furin inhibitor: inactive; PKD1 kinase inh: inactive

Results for CC(=O)Nc1ccc(NC(=O)c2nc(S(=O)(=O)Cc3ccccc3)ncc2Cl)cc1 ?
FAS TE block: inactive; UBC9 SUMO inh: inactive

What do the screens show for `N=C1CCC(=N)c2c1c(O)c1ccccc1c2O`?
FAS TE block: inactive; p97 ATPase inh: inactive; UBC9 SUMO inh: 63; Furin inhibitor: inactive

Results for Cc1nc2c(C(=O)NCc3ccccc3Cl)c[nH]n2c(=O)c1Cl ?
FAS TE block: inactive; p97 ATPase inh: 14.7; DTT redox prof: inactive; UBC9 SUMO inh: inactive; Furin inhibitor: inactive; PKD1 kinase inh: inactive

Results for Cc1ccccc1NC(=O)CN1C(=O)NC2(CCc3ccccc32)C1=O (configuration not stated) ?
FAS TE block: inactive

What do the screens show for `CC(=O)c1c(C)[nH]c(C(=O)CN2CCN(S(=O)(=O)c3ccccc3[N+](=O)[O-])CC2)c1C`?
FAS TE block: inactive

What do the screens show for `COc1ccccc1N1CCN(C(=O)c2ccc3nc(-c4ccco4)c(-c4ccco4)nc3c2)CC1`?
FAS TE block: inactive; p97 ATPase inh: inactive; DTT redox prof: inactive; UBC9 SUMO inh: 72; Furin inhibitor: inactive; PKD1 kinase inh: inactive

How did COc1ccccc1C(=O)Nc1cc(Cl)ccc1O do in these assays?
FAS TE block: inactive; p97 ATPase inh: 15; DTT redox prof: inactive; UBC9 SUMO inh: inactive; Furin inhibitor: inactive; PKD1 kinase inh: inactive

Results for Cc1cc(C)cc(N(CC(=O)N2CCc3ccccc32)S(=O)(=O)c2c(C)noc2C)c1 ?
FAS TE block: inactive; p97 ATPase inh: inactive; DTT redox prof: inactive; UBC9 SUMO inh: inactive; Furin inhibitor: inactive; PKD1 kinase inh: inactive

What do the screens show for `Cn1c(C(=O)N2CCN(C(=O)c3ccco3)CC2)cc2c(=O)n3ccccc3nc21`?
FAS TE block: inactive; p97 ATPase inh: inactive; DTT redox prof: inactive; UBC9 SUMO inh: 57.7; Furin inhibitor: inactive; PKD1 kinase inh: inactive

What do the screens show for `CCOC(=O)C1CCN(C(=O)Nc2ccc3nc(-c4ccco4)c(-c4ccco4)nc3c2)CC1`?
FAS TE block: inactive; p97 ATPase inh: inactive; DTT redox prof: inactive; UBC9 SUMO inh: 73.2; Furin inhibitor: inactive; PKD1 kinase inh: inactive
